Data on 25 compounds can be found in PubChem BioAssay (NCI).

About 83,000 compounds went through this panel and 20% of them were active in at least one assay; those are over-represented in the sample as a whole.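 Single-concentration screen, 48 h exposure, 96-well plates. Endpoint: percent growth. Below 10 = active.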 Calls of active or inactive are those of the source.

The experiment concerns HL-60(TB) leukemia. Put plainly: NCI-60 one-dose screen, 48 h (100 = growth as untreated, 0 = no growth, -100 = all killed). Conditions: 10 µM unless noted.
As to `COc1ccc(-c2nc(SCC(=O)Nc3ccc(C(=O)/C=C/c4ccc(Cl)cc4)cc3)[nH]c(=O)c2C#N)cc1`, the growth is 105% (inactive). Consider `CN1CCN(Cc2ccc(NC(=O)c3[nH]ncc3Nc3ncnc4sc5c(c34)CCCC5)cc2)CC1`, for which the growth is -67.4% (active). Next, `CC(C)CC1NC(C)(C)CO1` (stereo not given): 133% (inactive); `Cc1ccc2[nH]c(=S)[nH]c(=O)c2c1`: 105% (inactive). In the case of `N[C@@H]1CCN(C(=O)c2cc3cc(Cl)c(F)c(F)c3[nH]2)C1`, the growth was 97.7% (inactive). The result for `CN1CCN(c2ccc(NC(=O)c3cncnc3Nc3ccc(OCc4cccc(F)c4)c(Cl)c3)cc2)CC1` reads 66.9% (inactive); that for `O=C(Nc1ccc(Oc2ccc(F)cc2)c(Cl)c1)c1cccnn1`, 56.3% (inactive); that for `O=C(Nc1cccc([N+](=O)[O-])c1)c1cccc(C(=O)Nc2cccc([N+](=O)[O-])c2)c1`, 81% (inactive). Next, `CCOc1cc2ncc(C#N)c(Nc3ccc(F)c(Cl)c3)c2cc1NC(=O)/C=C/CN(C)C`: -52.6% (active). Next, `COC1C/C(=N\O)C2OC(c3ccccc3)OCC2O1` (stereo not given): 101% (inactive); `COc1nc2ccccc2cc1/C=C1/C=C(c2ccccc2)NC1=O`: -8.46% (active); `COc1cc2c(c(OC)c1OC)-c1ccc(NNC(=S)N(Cc3cccc(C[N+](Cc4cccc(CNC56CC7CC(CC(C7)C5)C6)c4)(Cc4cccc(CNC56CC7CC(CC(C7)C5)C6)c4)Cc4cccc(CN(C(=S)NNc5ccc6c(cc5=O)[C@@H](NC(C)=O)CCc5cc(OC)c(OC)c(OC)c5-6)C56CC7CC(CC(C7)C5)C6)c4)c3)C34CC5CC(CC(C5)C3)C4)c(=O)cc1[C@@H](NC(C)=O)CC2` (stereo not given in full): -63.4% (active). As to `Oc1cc(O)c2c(=S)cc(-c3ccc(Cl)cc3)oc2c1`, the growth was 37.6% (inactive). The result for `CN(C)CCOc1ccccc1NC1=C(Cl)C(=O)C(Nc2ccccc2OCCN(C)C)=C(Cl)C1=O` reads -18.9% (active); that for `COc1cc(/C=N/n2c(CN3CCOCC3)nc3ccccc3c2=O)cc(OC)c1OC`, 98.1% (inactive). The result for `C/C(=N/NC(=O)c1sc(=S)n(C)c1N)c1cc2cc(Cl)ccc2o1` reads 113% (inactive). Next, `O=C(CN1CCOCC1)Nc1ccc2ncnc(Nc3ccc(OCc4cccc(F)c4)c(Cl)c3)c2c1`: 75.2% (inactive). With `C=C(C[n+]1ccccc1)[C@@H]1CC[C@]2(C(=O)OC)CC[C@]3(C)[C@H](CC[C@@H]4[C@@]5(C)CCC(=O)C(C)(C)[C@@H]5CC[C@]43C)[C@@H]12`, the growth was 58% (inactive). As for `CCNCC(C)(C)O`, the growth is 102% (inactive). The result for `CS/C(=C\c1ccc(C(=O)c2ccc(C)cc2)n1C)S(C)=O` (stereo not given) reads 53.6% [100 µM] (inactive); that for `Cc1ccc(C2CC3c4ccccc4C2C2CCCCN32)cc1` (stereo not given), 52.8% (inactive).

Turning to `Cn1c(/C=C/[N+](=O)[O-])cc2ccccc21`, the growth is 53.4% (inactive). Next, `Cc1ccc2c(n1)C(=O)c1[nH]c3ccccc3c1C2=O`: 67.8% (inactive); `NC(=O)c1ccc2c(c1)OCO2`: 103% (inactive). Regarding `COc1ccc2c(c1)c(-c1nc(-c3cn(C)c4ncccc34)cs1)cn2CCCN1CCCCC1`, the growth is 4.1% (active).
